Reference: PubChem BioAssay (NCI)
Values joined by “and” are separate entries in the source; they are usually repeats but may differ in a detail not shown here. Identical values can stand only once. About 83,000 compounds went through this panel and 20% of them were active in at least one assay; those are over-represented in the sample as a whole.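 A percent growth of 40 corresponds to 60% growth inhibition; 0 means no net growth; -100 means all cells died. Active threshold: below 10.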 Unmarked numbers belong to inactive results. Active and inactive are the calls of the source.

What follows are compounds tested on MDA-MB-435 melanoma (assay: NCI-60 one-dose screen, 48 h (100 = growth as untreated, 0 = no growth, -100 = all killed)). Conditions: 10 µM unless noted.

Row | Structure (SMILES) | growth
1 | CCOC(=O)c1c(-c2ccc(C)cc2)c(C#N)c(=O)n(-c2cccc(C(F)(F)F)c2)c1N | 102%
2 | c1cc(NCCCCN2CCOCC2)c2ccc3c(ccc4c(NCCN5CCOCC5)ccnc43)c2n1 | 98.5%
3 | CCCO/N=C/c1ccccn1 | 107% and 105%
4 | O=C(Nc1ncc(Cc2cccc(C(F)(F)F)c2)s1)c1ccc(-n2cnnn2)cc1 | 24%
5 | N=C(N)c1ccc(-c2ccc(-c3ccc(Cl)c(Cl)c3)s2)cc1 | 14.4%
6 | NC(=O)c1c(NC(=O)/C=C/c2cccs2)sc2c1CCC(=O)C2 | 14.2%
7 | CCOc1ccccc1NC(=O)c1cc2ccccc2cc1O | 49.4%
8 | O=C(CCl)n1nnnc1Cc1ccccc1 | 103%
9 | CCNC(=S)n1nc(SC)c(C(=O)OCC)c1N | 104%
10 | CC/C(=C(/c1ccc(Cl)cc1)c1ccc(OCCN2CCOCC2)cc1)c1ccccc1 | 94.8%
11 | O=S(=O)(O)c1ccc(N=Nc2ccc(N=Nc3cccc4ccccc34)c(S(=O)(=O)O)c2)cc1 | 108%
12 | Nn1c(-c2ccc(Cl)cc2)nc2c(-c3ccc(Cl)cc3)nc3ccc(Cl)cc3c2c1=O | 37.4%
13 | Nc1ncnc2c1C(c1ccc([N+](=O)[O-])cc1)c1sc3c(F)cccc3c1O2 (stereo not drawn) | 101%
14 | COc1ccc(C/C(C)=C(/c2ccc(OCCN3CCCCCC3)cc2)c2ccc(OC(=O)c3ccccc3)cc2)cc1 | 104%
15 | COc1ccc2c(c1)oc1c(C)c3c(c(C)c12)C(=O)N(Nc1ccccc1)C3=O | 104%
16 | CC(=O)c1c(C)nc(SCC(=O)Nc2ccc(Cl)cc2)n1-c1ccc(Cl)cc1 | 89.6%
17 | C=C1C(=O)O[C@H]2[C@H]1CC/C(CNS(=O)(=O)c1ccc3ccccc3c1)=C\CC[C@@]1(C)O[C@@H]21 | 0.587% (active)
18 | CN(Cc1ccccc1)c1nc(Cl)c(C2CC(c3ccc4c(c3)OCO4)=NN2c2cc(Cl)cc(Cl)c2)s1 (stereo not drawn) | 97.2%
19 | Cc1cnc(C(=O)NNc2nc3sc4c(c3c(=O)[nH]2)C(C)CCC4)cn1 (stereo not drawn) | 31.4%
20 | N#CC1=C(N)Oc2c(sc3c(Br)cccc23)C1c1ccccn1 (stereo not drawn) | 77.4%

Row | Structure (SMILES) | growth
21 | Cc1cc2nc(C(Cl)Cl)nc(-c3ccc(Cl)cc3)n2n1 | -25.2% (active)
22 | COc1ccc(/C=C2/C(=O)N=C3N2NC(c2ccccc2)=CN3c2ccccc2)cc1 | 108%
23 | Nc1nc(Nc2ccc(F)cc2)nn1C(=O)c1cc(Cl)ccc1Cl | 88.8%
24 | O=C1C=C(Nc2ccccc2)c2ncccc2C1=O | -95.3% (active)
25 | O=C(N/N=C/c1ccc(O)cc1O)c1cccc(Nc2ccnc(C(F)(F)F)c2)c1 | 41%
26 | O=C(N=Nc1c(O)[nH]c2ccccc12)Nc1ccc(Br)cc1 | 90.4%
27 | Cc1nonc1-c1ccc2c(c1)OCO2 | 89.9% and 109%
28 | COc1ccc(-c2c[nH]c(C(=O)O)c2-c2cc(OC)c(OC)c(OC)c2)cc1 | -21.3% (active)
29 | OCCN1CCN(CC/C=C2\c3ccccc3Sc3ccc(Cl)cc32)CC1 | -70.8% (active) and -44.4% (active)
30 | O=C(/C=C/c1ccc(F)cc1)Nc1ncc(Cc2ccc(F)cc2)s1 | -48.2% (active)
31 | O=C1C(Nc2ccc(Cl)cc2)=C(I)C(=O)c2ncccc21 | -80.5% (active)
32 | CCCCSc1ccc2nc(-c3ccc(OCCCN=C(N)N)cc3)cn2c1 | 47.6%
33 | COC1=CC(=O)C(OC)=C(O)C1=O | 101%
34 | COc1ccc(-c2cc(-c3cccc(Cl)c3)c(C#N)c(=O)[nH]2)c(OC)c1 | 87.1%
35 | O=C(c1cccc(Br)c1)N1CCN(c2ccnc3cc(Cl)ccc23)CC1 | 90.2%
36 | COc1cc(NC2CCCCC2O)c2nc(-c3ccc(Cl)cc3)ccc2c1 (stereo not drawn) | 68.4% and 86.5%
37 | CC(=O)c1nn(-c2ccccc2)/c(=N/N=Cc2cn(-c3ccccc3)nc2-c2cc3ccccc3oc2=O)s1 | 103%
38 | Nc1ccc(-c2ccc(N)c(Br)c2)cc1Br | 1.83% (active)
39 | FC(F)(F)Sc1ccc(/C=C/c2cc(/C=C/c3ccc(SC(F)(F)F)cc3)n(-c3ccccc3)n2)cc1 | 91.7%

These compounds were tested on SW-620 colon in the same assay as above. Conditions: 10 µM unless noted.

Row | Structure (SMILES) | growth
40 | CCOC(=O)c1c(-c2ccc(C)cc2)c(C#N)c(=O)n(-c2cccc(C(F)(F)F)c2)c1N | 101%
41 | c1cc(NCCCCN2CCOCC2)c2ccc3c(ccc4c(NCCN5CCOCC5)ccnc43)c2n1 | -16.5% (active)
42 | CCCO/N=C/c1ccccn1 | 102% and 110%
43 | O=C(Nc1ncc(Cc2cccc(C(F)(F)F)c2)s1)c1ccc(-n2cnnn2)cc1 | 53.4%
44 | N=C(N)c1ccc(-c2ccc(-c3ccc(Cl)c(Cl)c3)s2)cc1 | -65.1% (active)
45 | NC(=O)c1c(NC(=O)/C=C/c2cccs2)sc2c1CCC(=O)C2 | 15.1%
46 | CCOc1ccccc1NC(=O)c1cc2ccccc2cc1O | 64.7%
47 | O=C(CCl)n1nnnc1Cc1ccccc1 | 101%
48 | CCNC(=S)n1nc(SC)c(C(=O)OCC)c1N | 102%
49 | CC/C(=C(/c1ccc(Cl)cc1)c1ccc(OCCN2CCOCC2)cc1)c1ccccc1 | 83.7%
50 | O=S(=O)(O)c1ccc(N=Nc2ccc(N=Nc3cccc4ccccc34)c(S(=O)(=O)O)c2)cc1 | 96.2%
51 | Nn1c(-c2ccc(Cl)cc2)nc2c(-c3ccc(Cl)cc3)nc3ccc(Cl)cc3c2c1=O | -66.1% (active)
52 | Nc1ncnc2c1C(c1ccc([N+](=O)[O-])cc1)c1sc3c(F)cccc3c1O2 (stereo not drawn) | 98.3%
53 | COc1ccc(C/C(C)=C(/c2ccc(OCCN3CCCCCC3)cc2)c2ccc(OC(=O)c3ccccc3)cc2)cc1 | 98.4%
54 | COc1ccc2c(c1)oc1c(C)c3c(c(C)c12)C(=O)N(Nc1ccccc1)C3=O | 110%
55 | CC(=O)c1c(C)nc(SCC(=O)Nc2ccc(Cl)cc2)n1-c1ccc(Cl)cc1 | 87.6%
56 | C=C1C(=O)O[C@H]2[C@H]1CC/C(CNS(=O)(=O)c1ccc3ccccc3c1)=C\CC[C@@]1(C)O[C@@H]21 | -29.8% (active)
57 | CN(Cc1ccccc1)c1nc(Cl)c(C2CC(c3ccc4c(c3)OCO4)=NN2c2cc(Cl)cc(Cl)c2)s1 (stereo not drawn) | 99.1%
58 | Cc1cnc(C(=O)NNc2nc3sc4c(c3c(=O)[nH]2)C(C)CCC4)cn1 (stereo not drawn) | 35.3%
59 | N#CC1=C(N)Oc2c(sc3c(Br)cccc23)C1c1ccccn1 (stereo not drawn) | 34.8%

Row | Structure (SMILES) | growth
60 | Cc1cc2nc(C(Cl)Cl)nc(-c3ccc(Cl)cc3)n2n1 | -36.6% (active)
61 | COc1ccc(/C=C2/C(=O)N=C3N2NC(c2ccccc2)=CN3c2ccccc2)cc1 | 101%
62 | Nc1nc(Nc2ccc(F)cc2)nn1C(=O)c1cc(Cl)ccc1Cl | 71.4%
63 | O=C1C=C(Nc2ccccc2)c2ncccc2C1=O | -70.6% (active)
64 | O=C(N/N=C/c1ccc(O)cc1O)c1cccc(Nc2ccnc(C(F)(F)F)c2)c1 | 35.7%
65 | O=C(N=Nc1c(O)[nH]c2ccccc12)Nc1ccc(Br)cc1 | 91.6%
66 | Cc1nonc1-c1ccc2c(c1)OCO2 | 105% and 107%
67 | COc1ccc(-c2c[nH]c(C(=O)O)c2-c2cc(OC)c(OC)c(OC)c2)cc1 | 23.6%
68 | OCCN1CCN(CC/C=C2\c3ccccc3Sc3ccc(Cl)cc32)CC1 | -75.2% (active) and 0.592% (active)
69 | O=C(/C=C/c1ccc(F)cc1)Nc1ncc(Cc2ccc(F)cc2)s1 | 25.3%
70 | O=C1C(Nc2ccc(Cl)cc2)=C(I)C(=O)c2ncccc21 | -27% (active)
71 | CCCCSc1ccc2nc(-c3ccc(OCCCN=C(N)N)cc3)cn2c1 | 83.5%
72 | COC1=CC(=O)C(OC)=C(O)C1=O | 93.2%
73 | COc1ccc(-c2cc(-c3cccc(Cl)c3)c(C#N)c(=O)[nH]2)c(OC)c1 | 96.3%
74 | O=C(c1cccc(Br)c1)N1CCN(c2ccnc3cc(Cl)ccc23)CC1 | 101%
75 | COc1cc(NC2CCCCC2O)c2nc(-c3ccc(Cl)cc3)ccc2c1 (stereo not drawn) | 78.9% and 86.7%
76 | CC(=O)c1nn(-c2ccccc2)/c(=N/N=Cc2cn(-c3ccccc3)nc2-c2cc3ccccc3oc2=O)s1 | 104%
77 | Nc1ccc(-c2ccc(N)c(Br)c2)cc1Br | 47%
78 | FC(F)(F)Sc1ccc(/C=C/c2cc(/C=C/c3ccc(SC(F)(F)F)cc3)n(-c3ccccc3)n2)cc1 | 94.9%
